Records with an inconclusive call do not appear.

A short description of the experiment: qHTS Assay for Lipid Storage Modulators (AID 1519). Conditions: Drosophila S3 cells, BODIPY lipid droplet/cell ratio, laser cytometry; measured here: cell count channel max response; cells loaded with oleic acid. The gist of the method:
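Cells seeded at 5,000 per well were treated with compounds over a concentration series and loaded with oleic acid (400 uM, as added). Lipid droplet fluorescence (488 nm excitation, 500-530 nm channel) was read by laser-scanning cytometry and normalized to 20 uM Triacsin C.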
Background: In qHTS, concentration-response curves come from the screen itself.
On to `COc1cc2ccc(=O)oc2c(O)c1O`, for which the max response came to 13.9%. For `C[C@@H]1O[C@H](O[C@@H]2[C@H](C)O[C@H](O[C@@H]3[C@H](C)O[C@H](O[C@H]4CC[C@]5(C)[C@@H](CC[C@@H]6[C@H]5C[C@@H](O)[C@]5(C)[C@@H](C7=CC(=O)OC7)CC[C@]65O)C4)C[C@@H]3O)C[C@@H]2O)C[C@H](O)[C@@H]1O`, the max response came out at 2.04%. As for `CCC(C)(C)C(=O)O[C@@H]1C[C@H](C)C=C2C=C[C@H](C)[C@@H](CC[C@H]3C[C@@H](O)CC(=O)O3)[C@H]21`, the figure is -10.9%; as for `Cc1onc(-c2c(F)cccc2Cl)c1C(=O)N[C@H]1C(=O)N2[C@H]1SC(C)(C)[C@H]2C(=O)O`, -8.13%; as for `CCN(CC)[C@@H](C)CN1c2ccccc2Sc2ccccc21`, -2.62%. The same measure for `O=c1cc(-c2cccc(O)c2)oc2cc(O)ccc12`: 22.9%; for `COC(=O)[C@@H]1[C@@H]2C[C@H]3c4[nH]c5cc(OC)ccc5c4CCN3C[C@@H]2C[C@H](OC(=O)/C=C\c2cc(OC)c(OC)c(OC)c2)[C@H]1OC`: -4.11%; for `CO[C@@H]1CC[C@@]2(C)[C@@H](CC[C@@]3(C)[C@H]2CC=C2[C@H]4CC(C)(C)[C@H](O)[C@@H](OC(C)=O)[C@]4(CO)[C@H](O)C[C@]23C)[C@@]1(C)CO` (tested in a mixture with another compound): 6.28%. Consider `CN1[C@H](CC(=O)c2ccccc2)CCC[C@H]1C[C@@H](O)c1ccccc1`, for which the max response was -11.7%. For the compound `CC[C@H](C(=O)[C@H](C)[C@H](O)[C@H](C)CCc1ccc(C)c(O)c1C(=O)O)[C@H]1O[C@](CC)([C@@H]2CC[C@@](O)(CC)[C@H](C)O2)C[C@H]1C`, the max response is -26.4%.
